High-throughput results (PubChem BioAssay)
The list is not random: actives were taken first. Their share in the collection is about 4.1%.
hcDAF-12 act = H. contortus DAF-12 nuclear receptor activators, primary screen, cell-based, luminescence, HEK293, lit1-tk-luc reporter. HEK293 hcDAF-12 lit1-tk-luc reporter; 0% DMSO, 100% Δ7-dafachronic acid. activation, % at 6.8 µM. hit rate 1.4% among 370,000;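 active means activation above the mean of all tested compounds plus 3 SD, cut at about 5.5% in these data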;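 further: 100% = response to 3 µM Δ7-dafachronic acid high control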
DAX1 inh-1 = DAX1 (NR0B1) inhibitors, primary screen, cell-based, HEK293, Gal4-DAX1, luciferase luminescence | HEK293 Gal4-DAX1 luciferase reporter | inhibition, % at 6.75 µM | hit rate 0.99% among 340,000 | AID 504766, 2011;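 active means inhibition above the mean over all tested compounds plus 3 SD, cut at about 4.2% in these data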;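 further: 0% = DAX1-transfected cells with DMSO and 100% = empty-vector control cells with DMSO; inhibition shows as a rise in luminescence from relieved DAX1 repression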
Target sequence (P51843 207-470 limits assumed): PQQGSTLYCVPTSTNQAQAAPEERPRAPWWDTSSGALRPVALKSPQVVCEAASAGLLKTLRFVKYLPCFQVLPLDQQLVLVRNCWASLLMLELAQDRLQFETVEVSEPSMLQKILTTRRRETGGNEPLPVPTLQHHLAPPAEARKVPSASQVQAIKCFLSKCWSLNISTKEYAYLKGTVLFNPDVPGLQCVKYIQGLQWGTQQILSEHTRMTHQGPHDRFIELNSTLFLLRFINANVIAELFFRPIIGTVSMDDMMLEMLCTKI
DAX1 inh-2 = DAX1 (NR0B1) inhibitors on StAR promoter, primary screen, cell-based, luminescence, SF-1 (NR5A1), full-length DAX-1; inhibition, % at 6.8 µM; HEK293T StAR-luciferase reporter, SF-1/DAX-1 repression relief; hit rate 1.1% among 370,000;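 active means inhibition above the mean over all tested compounds plus 3 SD, cut at about 3.6% in these data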;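 further: 0% = DAX-1 cells with DMSO and 100% = cells lacking DAX-1 with DMSO; higher inhibition means more luminescence from relief of DAX-1 repression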
ssDAF12 agonist = S. stercoralis DAF-12 nuclear receptor activators, primary screen, cell-based, luminescence, HEK293, GRIP1 co-expression, lit1-tk-luc. Nuclear hormone receptor DAF-12 (Strongyloides stercoralis). HEK293 ssDAF-12/GRIP1 lit1-tk-luc reporter; % of 3 µM dafachronic acid response. activation, % at 6.8 µM. hit rate 1% among 370,000;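 active means activation above the mean over all tested compounds plus 3 SD, cut at about 0.9% in these data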;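 further: 0% = DMSO-only wells and 100% = 3 µM delta7-dafachronic acid wells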
hgDAF-12 ag = H. glycines DAF-12 receptor agonists, primary screen, cell-based, luminescence, HEK293, GAL4 fusion, UAS-luciferase | hit rate 1.8% among 370,000 | HEK293 GAL4-hgDAF12 UAS-luciferase reporter, agonist luminescence; normalized to butyrate control | activation, % at 6.8 µM | AID 687014, 2013;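 active means activation above a cutoff set at the mean of all screened compounds plus 3 SD, cut at about 10% in these data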;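 further: 0% = DMSO wells and 100% = sodium butyrate wells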
DAX1 inh confirm = DAX1 (NR0B1) inhibitors relieving SF-1 repression, confirmation, cell-based, luminescence, HEK293T, full-length DAX-1, SF-1 activated StAR promoter; HEK293T StAR-promoter luciferase reporter, SF-1/DAX-1 repression; hit rate 87% among 2,400; inhibition, % at 6.8 µM; shares compounds with DAX1 inh-2;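 active means inhibition above the average of every tested compound plus 3 SD, cut at about 3.8% in these data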;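 further: 0% = DAX-1 cells with DMSO and 100% = no DAX-1 control cells with DMSO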
Target sequence (P51843 whole entry, looked up): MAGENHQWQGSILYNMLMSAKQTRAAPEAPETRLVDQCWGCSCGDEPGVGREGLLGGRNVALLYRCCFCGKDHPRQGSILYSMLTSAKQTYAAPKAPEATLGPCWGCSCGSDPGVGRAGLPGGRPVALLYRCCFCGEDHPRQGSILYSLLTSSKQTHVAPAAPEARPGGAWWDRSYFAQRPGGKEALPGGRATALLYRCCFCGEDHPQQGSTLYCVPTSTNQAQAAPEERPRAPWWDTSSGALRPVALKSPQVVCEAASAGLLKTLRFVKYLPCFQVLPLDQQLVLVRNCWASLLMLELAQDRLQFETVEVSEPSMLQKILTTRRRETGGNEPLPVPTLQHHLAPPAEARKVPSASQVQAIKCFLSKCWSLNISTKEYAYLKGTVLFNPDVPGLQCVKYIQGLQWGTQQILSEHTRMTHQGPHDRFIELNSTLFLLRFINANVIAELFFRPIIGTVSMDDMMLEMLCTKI
SF1 mutant ctr = StAR reporter signal changes without DAX1, counter-screen for DAX1 inhibitor project, cell-based, luminescence, AF-2 mutant SF-1, transactivation | HEK293 StAR-luciferase, SF-1 AF2 mutant | hit rate 78% among 2,400 | AID 652136, 2013 | inhibition, % at 6.8 µM | shares compounds with DAX1 inh-2;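 active means inhibition above the mean of all tested compounds plus 3 SD, cut at about 3% in these data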;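 further: 0% = DAX-1 transfected cells with DMSO and 100% = cells without DAX-1 with DMSO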
LXRb hcDAF ctr = LXR agonists, Gal4 luciferase reporter, confirmation, counter-screen for hcDAF-12 agonist project, cell-based, luminescence, HEK293, H. contortus campaign. 3,400 tested, under 10 active. shares compounds with hcDAF-12 act. activation, % at 6.8 µM. HEK293 Gal4-LXR tk-luc reporter, 24 h; normalized: DMSO 0%, positive control 100%;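 active means mean percent activation of the reporter above a cutoff set as the average over tested compounds plus their standard deviation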
hcDAF12 ag = H. contortus DAF-12 receptor agonists, confirmation, cell-based, luminescence, HEK293, lit1-tk-luc, triplicate. shares compounds with hcDAF-12 act. HEK293 hcDAF-12 lit1-tk-luc reporter; % of Δ7-dafachronic acid response. activation, % at 6.8 µM. hit rate 61% among 3,400. AID 743032, 2013;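 active means mean activation across triplicate tests above the threshold derived from the earlier primary screen, cut at about 5.5% in these data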;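 further: 0% = DMSO only wells and 100% = 3 µM Δ7-dafachronic acid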
hgDAF12 conf = H. glycines DAF-12 receptor agonists, confirmation, cell-based, luminescence, HEK293, GAL4-LBD fusion | shares compounds with hgDAF-12 ag | activation, % at 6.8 µM | hit rate 80% among 3,300 | HEK293 GAL4-hgDAF12 luciferase reporter, agonist mode; percent of butyrate response;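 active means mean activation over triplicate wells above the hit cutoff derived from the earlier primary screen, cut at about 11% in these data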;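 further: 0% = DMSO low control and 100% = 2 mM sodium butyrate high control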
LXR ag 2 = LXR agonists, Gal4 luciferase reporter, confirmation, counter-screen for hgDAF-12 agonist project, cell-based, luminescence, HEK293, H. glycines campaign | AID 743051, 2013 | 24 h | activation, % at 6.8 µM | shares compounds with hgDAF-12 ag | 3,300 tested, under 10 active;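 active means mean activation of the triplicate above a set limit carried over from the primary screen, none filed active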
Starred values were filed as active, the others as inactive; . = no result shown.

SMILES | hcDAF-12 act | DAX1 inh-1 | DAX1 inh-2 | ssDAF12 agonist | hgDAF-12 ag | DAX1 inh confirm | SF1 mutant ctr | hgDAF12 conf | LXR ag 2 | others
CCOc1ccc(/C=N/Nc2ccccn2)cc1OC | 2 | 2 | 6.7* | 0 | 16* | 8.3* | 4.4* | 13* | 0
CCOC(=O)c1c(C)oc2c1c1c(c3ccccc32)OCN(Cc2cccnc2)C1 | . | 0 | . | . | . | . | . | . | .
COc1cccc2[nH]c(-c3ccccn3)nc12 | 6.4* | . | 7.2* | 1 | 18* | 8.6* | 5.6* | 16* | 1
Fc1ccc(-c2cc(-c3nnc4sc(-c5ccco5)nn34)[nH]n2)cc1 | -2 | . | -2 | -2 | -4 | . | . | . | .
CSCCC(=O)N1CCC(n2nccc2NC(=O)c2ccc3c(c2)OCO3)CC1 | 2 | 3 | 6.3* | 0 | 23* | 6.3* | 5.7* | 16* | 0
Cc1ccc2c(c1)C(CS(=O)(=O)NCC(C)C)NC2 (stereo not given) | 1 | . | -1 | -1 | -1 | . | . | . | .
CCCCCCN1C=CC(=C2C(=O)c3ccccc3C2=O)C=C1 | 8.6* | -2 | 9.4* | 1.1* | 14* | 0 | -4 | 6 | 1 | LXRb hcDAF ctr=1;hcDAF12 ag=6.1*
CCC[C@H]1[C@@H](OC(=O)NCc2ccco2)CC[C@@]23CCCN2C(=O)CCC[C@@H]13 | -1 | . | . | -2 | -2 | . | . | . | .
CCCCOc1ccc(C(=O)Nc2ccc3c(c2)OCO3)cc1 | 2 | 2 | 1 | -1 | 1 | . | . | . | .
O=C(Nc1ccccc1C(F)(F)F)c1cc(-c2cccc(O)c2)on1 | -1 | 1 | 1 | -1 | 4 | . | . | . | .
Cc1ccc(S(=O)(=O)n2c(N)nc3ccccc32)cc1 | -2 | 0 | 0 | -1 | 0 | . | . | . | .
O=C1NCCCC1C(=O)N1CCCCC1 (stereo not given) | -1 | 3 | 0 | -1 | 1 | . | . | . | .
COC(=O)C1CN(Cc2ccc(OC)cc2)CCS(=O)(=O)N1Cc1cn(Cc2ccc(Cl)cc2)nn1 (stereo not given) | -3 | . | 0 | -1 | 1 | . | . | . | .
NC(=O)c1ccsc1NC(=O)c1ccc(N2CCCC2=O)cc1 | 7.4* | -3 | 6.7* | 1.0* | 25* | 14* | 9.6* | 17* | 1 | LXRb hcDAF ctr=1;hcDAF12 ag=6.9*
O=C(/C=C/c1cccc(F)c1)N1CCc2ccccc21 | 14* | 3 | 5.6* | 2.2* | 24* | 15* | 8.4* | 22* | 1 | LXRb hcDAF ctr=2;hcDAF12 ag=13*
CC(C)n1c(NCc2nc3ccccc3n2C)nc2ccccc21 | 0 | 1 | 0 | 0 | 1 | . | . | . | .
CNC(=O)c1sc2nc(-c3ccc(OC)cc3)cn2c1C | 9.1* | 1 | 5.7* | 0 | 16* | 11* | 7.0* | 13* | 1 | LXRb hcDAF ctr=1;hcDAF12 ag=2
CCCCNC(=S)Nc1ccc(-c2nc3ccc(C)cc3s2)cc1 | 10* | 1 | 7.1* | 1 | 20* | 13* | 9.0* | 20* | 1 | LXRb hcDAF ctr=1;hcDAF12 ag=5
N#CCOc1nc(N2CCCC2)nc(N2CCCC2)n1 | -1 | -1 | 0 | -1 | -2 | . | . | . | .
O=C(Nc1sc2c(c1C(=O)O)CCCC2)c1ccc(F)cc1 | 0 | -1 | 0 | -1 | -1 | . | . | . | .
O=S1(=O)c2ccc(N3CCSCC3)cc2Oc2ccccc2CN1Cc1cn(Cc2ccccc2C(F)(F)F)nn1 | -1 | . | -1 | -1 | -6 | . | . | . | .
Cc1cc(-c2cn3ccccc3n2)c(C)n1-c1ccccc1 | 5.7* | 4 | 4.6* | 0 | 14* | 17* | 5.4* | 7 | 1
Clc1ccccc1N=C1NN=C(c2cccs2)CS1 | 10* | 4 | 7.2* | 1.3* | 18* | 9.5* | 5.3* | 16* | 1 | LXRb hcDAF ctr=1;hcDAF12 ag=9.3*
CCOC(=O)CN1C(=O)N(c2ccc(OC)cc2)[C@H]2CC3c4ccccc4C[C@]3(C)[C@@H](C(=O)N(C)C3CCCCC3)C[C@H]21 (stereo not given in full) | -2 | . | -2 | -2 | -5 | . | . | . | .
O=C(OCC(=O)N1CCN(c2ccccc2)CC1)c1ccccc1[N+](=O)[O-] | 4 | 3 | 6.2* | 0 | 15* | 9.4* | 3.6* | 10 | 1
NC(=O)c1ncn([C@@H]2O[C@H](C(=O)N[C@H](Cc3c[nH]c4ccccc34)C(=O)NCC(=O)N3CCCCC3)[C@@H](O)[C@H]2O)n1 | -1 | . | 1 | 0 | 2 | . | . | . | .
COc1ccc(C(=O)Nc2ccc3c(c2)OCCO3)c(OC)c1 | 5.7* | 2 | 9.4* | 0 | 22* | 13* | 9.1* | 17* | 1
CC(=O)Nc1ccc(Oc2cnc3ccccc3n2)cc1 | -1 | -1 | -1 | -1 | 4 | . | . | . | .
Cc1cccc(C)c1NC(=O)C1C(c2ccc3c(c2)OCO3)=Nc2ccccc2N1C(=O)c1ccccc1 (stereo not given) | 0 | . | 1 | -1 | 0 | . | . | . | .
Cn1cc([N+](=O)[O-])c(C(=O)Nc2ccc(-c3nc4ccccc4[nH]3)cc2)n1 | 2 | -1 | 1 | 0 | 6 | . | . | . | .
